Experimental data as given in PubChem BioAssay AID624255 (Broad Institute, 2012).
In all, about 77,000 compounds went through this assay and about 4,600 (6%) were called active. About 1% were inconclusive and are not listed.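 The calls were made as follows: active = mean inhibition above about 93%, with at least 55% of replicates each passing it (limit read from the data, passing the limit was not always enough); inconclusive = only one of those two conditions holds; inactive = neither condition holds.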 The list comes from a sample in which actives are over-represented; it also holds similar structures and randomly drawn compounds.

Experiment: growth inhibition of T. cruzi in host fibroblasts – cell-based, beta-gal Tulahuen parasites, NIH3T3 host, luminescence, primary screen (AID 624255)
Conditions: T. cruzi beta-gal in NIH3T3, GalScreen luminescence, 90 h; at 8.34 µM; active compounds read high

Question: For `C[C@@H]1CN([C@H](C)CO)C(=O)Cc2cc(NC(=O)Nc3ccc(C(F)(F)F)cc3)ccc2O[C@H]1CN(C)Cc1ccc(-c2ccccc2)cc1`, which inhibition is on record?
Answer: 67.4% (inactive)

Question: For `Cn1cnc(CCNC(=O)C[C@H]2CC[C@H]3[C@@H](COC[C@@H](O)CN3C(=O)Nc3ccc(C(F)(F)F)cc3)O2)c1`, which inhibition is on record?
Answer: 28.4% (inactive)

Question: For `COc1cccc(-c2ccc3c(c2)[C@@H]2[C@@H](CCN2C(=O)CN2CCOCC2)[C@H](CO)N3)c1`, which inhibition is on record?
Answer: 88.3% (inactive)

Question: With `C[C@H](CO)N1C[C@H](C)[C@H](CN(C)C(=O)Nc2cccc3ccccc23)Oc2ncc(C#Cc3ccccc3)cc2C1=O` as the compound, how does the inhibition read?
Answer: 122% (active)

Question: With `O=C(NC[C@@H]1[C@@H](c2ccccc2)[C@H](CO)N1C(=O)C1CCC1)NC1CCCC1` as the compound, how does the inhibition read?
Answer: -28.8% (inactive)

Question: Which inhibition does the source give for `CN1C[C@@H]2[C@H](c3ccccc31)[C@H](CO)N2C(=O)Nc1ccc(F)cc1` here?
Answer: 15.1% (inactive)

Question: For `COc1ccccc1-c1ccc2c(c1)O[C@H](CN(C)S(=O)(=O)c1ccc(C)cc1)[C@@H](C)CN([C@H](C)CO)S2(=O)=O`, which inhibition is on record?
Answer: 124% (active)

Question: With `O=C(Cc1ccccn1)NCC[C@H]1CC[C@H](NS(=O)(=O)c2ccccc2)[C@@H](CO)O1` as the compound, how does the inhibition read?
Answer: 44.9% (inactive)

Question: Which inhibition does the source give for `COc1ccc(NC(=O)Nc2ccc3c(c2)C(=O)N([C@H](C)CO)C[C@H](C)[C@@H](CN(C)C(=O)Nc2ccc(OC)cc2)OCCCC[C@H](C)O3)cc1` here?
Answer: -4.89% (inactive)

Question: For `C[C@@H]1CN([C@@H](C)CO)C(=O)c2cc(C#CC(C)(C)O)cnc2O[C@@H]1CN(C)C(=O)C1CCOCC1`, which inhibition is on record?
Answer: -1.59% (inactive)

Question: For `CC(C)c1cn(CC[C@@H]2CC[C@@H](NC(=O)C3CC3)[C@H](CO)O2)nn1`, which inhibition is on record?
Answer: 10.2% (inactive)

Question: Which inhibition does the source give for `CNC(=O)C[C@H]1CC[C@@H]2[C@H](COc3ccc(NC(=O)C(C)C)cc3C(=O)N2C)O1` here?
Answer: -65% (inactive)

Question: For `CC(=O)N(C)C[C@H]1Oc2ncc(C#Cc3ccccn3)cc2C(=O)N([C@H](C)CO)C[C@@H]1C`, which inhibition is on record?
Answer: 57.3% (inactive)

Question: For `OC[C@H]1[C@H](c2ccc(-c3cccnc3)cc2)[C@H]2CN(Cc3ccccn3)CCCCN21`, which inhibition is on record?
Answer: 79.7% (inactive)

Question: For `C[C@H]1CN([C@@H](C)CO)S(=O)(=O)c2ccc(C#CCN(C)C)cc2O[C@H]1CN(C)C(=O)CN(C)C`, which inhibition is on record?
Answer: -25.5% (inactive)

Question: For `C[C@H]1CN([C@@H](C)CO)S(=O)(=O)c2ccc(C#CC3CCCC3)cc2O[C@@H]1CN(C)C(=O)c1cccc(F)c1`, which inhibition is on record?
Answer: 115% (active)

Question: Which inhibition does the source give for `C[C@H](O)C#Cc1cnc2c(c1)C(=O)N([C@H](C)CO)C[C@H](C)[C@@H](CN(C)C(=O)Nc1ccc(F)cc1)O2` here?
Answer: 41% (inactive)

Question: For `COc1cccc(S(=O)(=O)N2C[C@@H](O)COC[C@H]3O[C@@H](CC(=O)N4CCOCC4)CC[C@@H]32)c1`, which inhibition is on record?
Answer: 22.5% (inactive)

Question: With `CCCC#Cc1cnc2c(c1)C(=O)N([C@H](C)CO)C[C@H](C)[C@H](CN(C)C(=O)Cc1ccncc1)O2` as the compound, how does the inhibition read?
Answer: -5.16% (inactive)

Question: With `Cc1ccc(S(=O)(=O)Nc2ccc3c(c2)C(=O)N([C@@H](C)CO)C[C@@H](C)[C@H](CN(C)Cc2ccncc2)O3)cc1` as the compound, how does the inhibition read?
Answer: 5.91% (inactive)

Question: For `C[C@@H]1CCCCO[C@@H](CN(C)C(=O)Nc2ccc(C(F)(F)F)cc2)[C@H](C)CN([C@H](C)CO)C(=O)c2cc(NC(=O)C3CCCCC3)ccc2O1`, which inhibition is on record?
Answer: 82.6% (inactive)

Question: For `Cn1cnc(S(=O)(=O)N2CC[C@@H]3[C@H]2c2cc(C#Cc4cccc(F)c4)ccc2N[C@@H]3CO)c1`, which inhibition is on record?
Answer: -22.2% (inactive)

Question: For `CC=Cc1ccc2n(c1=O)C[C@@H]1[C@@H](CO)[C@H](C(=O)NCC(F)(F)F)N(CCc3ccccc3)[C@H]21` (mixture of isomers), which inhibition is on record?
Answer: 47.7% (inactive)

Question: For `C[C@@H]1CN([C@H](C)CO)C(=O)c2cc(NC(=O)Nc3cccc4ccccc34)ccc2O[C@H]1CN(C)C(=O)Nc1ccccc1`, which inhibition is on record?
Answer: 45.7% (inactive)

Question: With `O=S(=O)(N[C@@H]1CC[C@H](CCn2cc(-c3ccccc3F)nn2)O[C@H]1CO)c1ccc(F)cc1` as the compound, how does the inhibition read?
Answer: 41.8% (inactive)

Question: Which inhibition does the source give for `Cc1ccc(S(=O)(=O)N(C)C[C@@H]2OCCCC[C@@H](C)Oc3ccc(NS(=O)(=O)c4ccc(F)cc4)cc3C(=O)N([C@H](C)CO)C[C@H]2C)cc1` here?
Answer: 110% (active)

Question: Which inhibition does the source give for `Cc1noc(C)c1NC(=O)N(C)C[C@H]1OCCCC[C@H](C)Oc2ccc(NC(=O)Nc3ccccc3)cc2C(=O)N([C@H](C)CO)C[C@@H]1C` here?
Answer: -11.2% (inactive)

Question: Which inhibition does the source give for `C[C@H](CO)N1C[C@H](C)[C@@H](CN(C)S(=O)(=O)c2ccccc2)Oc2ncc(C#Cc3ccccc3F)cc2C1=O` here?
Answer: 120% (active)

Question: Which inhibition does the source give for `O=C(C[C@@H]1CC[C@@H]2[C@H](COC[C@@H](O)CN2S(=O)(=O)c2ccccc2)O1)NCC1CCCCC1` here?
Answer: 34.1% (inactive)

Question: With `C[C@@H]1CN([C@H](C)CO)C(=O)c2cc(-c3cccc(C#N)c3)cnc2O[C@H]1CN(C)C(=O)C1CCC1` as the compound, how does the inhibition read?
Answer: -99.6% (inactive)

Question: With `COc1ccc(CN(C)C[C@@H]2OCCCC[C@@H](C)Oc3ccc(NC(=O)Nc4ccc(OC)cc4)cc3C(=O)N([C@@H](C)CO)C[C@@H]2C)cc1` as the compound, how does the inhibition read?
Answer: 24.8% (inactive)

Question: With `CC(C)C#Cc1ccc2c(c1)O[C@H](CN(C)Cc1ccccn1)[C@H](C)CN([C@H](C)CO)S2(=O)=O` as the compound, how does the inhibition read?
Answer: 57.8% (inactive)

Question: With `C[C@@H]1CN([C@@H](C)CO)C(=O)c2cc(C#CC3CCCCC3)cnc2O[C@@H]1CN(C)Cc1cncnc1` as the compound, how does the inhibition read?
Answer: 53.7% (inactive)

Question: For `Cc1ccc(S(=O)(=O)Nc2ccc3c(c2)C(=O)N([C@@H](C)CO)C[C@@H](C)[C@H](CN(C)Cc2ccc(C(F)(F)F)cc2)O3)cc1`, which inhibition is on record?
Answer: 42.1% (inactive)

Question: For `O=C(C[C@@H]1C[C@@H]2c3cc(NC(=O)NC4CCCC4)ccc3O[C@@H]2[C@@H](CO)O1)NCc1ccccc1`, which inhibition is on record?
Answer: 52.2% (inactive)

Question: With `C[C@@H]1CN([C@@H](C)CO)C(=O)CCCn2cc(nn2)CO[C@@H]1CN(C)S(=O)(=O)c1ccccc1F` as the compound, how does the inhibition read?
Answer: 112% (active)

Question: With `COc1ccc(S(=O)(=O)Nc2ccc3c(c2)C(=O)N([C@H](C)CO)C[C@@H](C)[C@H](CN(C)Cc2ccccc2)O3)cc1` as the compound, how does the inhibition read?
Answer: 13.7% (inactive)

Question: For `COc1ccc(S(=O)(=O)Nc2ccc3c(c2)C(=O)N([C@H](C)CO)C[C@@H](C)[C@H](CN(C)S(=O)(=O)c2ccc(Cl)cc2)OCCCC[C@@H](C)O3)cc1`, which inhibition is on record?
Answer: 87% (inactive)
